Assay results reported in PubChem BioAssay (NCI).
This is part of a sample that, as a whole, favours compounds with a hit. Of some 83,000 tested, about 20% had one in any assay.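 Single-dose data. Exposure time 48 hours. Values below 10 considered active.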 Calls of active or inactive are those of the source.

These molecules were tested on HL-60(TB) leukemia (assay: NCI-60 one-dose screen, 48 h (100 = growth as untreated, 0 = no growth, -100 = all killed)). Settings: 10 µM unless noted.
For `C/C(=N/N)c1nnn(-c2ccc(Br)cc2)c1C`, the growth was 102% (inactive).
In the case of `Cc1ccc(NC(=O)c2cccc(CN3CCN(C)CC3)c2)cc1Oc1ccc(-c2[nH]nc3ncnc(N)c23)cc1`, the growth is reported as 46.8% (inactive).
For `NC(=O)c1c(NC(=O)c2ccc(C(F)(F)F)cc2)sc2c1CCC(=O)C2`, the growth was 6.39% (active).
In the case of `CN1CCN(c2ccc(C(=O)/C=C/c3cc(F)cc(C(F)(F)F)c3)cc2)CC1`, the growth is reported as 3.06% (active).
With `CN1CCN(c2ccc3c(c2)nc(NNC(=O)c2ccncn2)c2cccn23)CC1` the growth was 10.4% (inactive).
For `O=c1oc2ccc(-c3ccc(F)cc3F)cc2c(=O)n1-c1cccc(C(F)(F)F)c1`, the growth was -32.7% (active).
`COc1cc(/C=C/C(=O)c2ccc(Cl)cc2)ccc1Oc1nc(NCCO)nc(N2CCOCC2)n1` was tested, and the growth was 93.7% (inactive).
With `O=C1/C(=C/C=C/c2ccco2)SC(=S)N1c1ccccc1` the growth was 51.8% (inactive).
`CCCCCCNC(=O)Oc1ccc(/C(=C(\C)c2ccc(OC)cc2)c2ccc(OCCN(C)C)cc2)cc1` was tested, and the growth was 56.3% (inactive).
With `C#Cc1nc(/C=C/C(=O)c2nccn2C)cs1` the growth was -40.3% (active).
`CCCCNNC(=O)c1ccc(-c2cccc(F)c2F)cc1` was tested, and the growth was 28.4% (inactive).
For `COc1cc(/C=N\NC(=O)c2ccc3nc(-c4ccc(Br)cc4)[nH]c3c2)cc(OC)c1OC`, the growth was 27% (inactive).
In the case of `CCOC(=O)c1sc(NCC(=O)Nc2cccc([N+](=O)[O-])c2)c(C(=O)OCC)c1C`, the growth is reported as 0.979% (active).
For `O=C(O)c1ccc(-n2cc(CNc3cccc(Cl)c3)c(-c3ccc(F)cc3)n2)cc1`, the growth was 105% (inactive).
With `Brc1cccc(-c2cc(-c3cnc4c(c3)OCCO4)n[nH]2)c1` the growth was 21.2% (inactive).
With `C=CCn1c(SCC(=O)Nc2ccc(C(=O)/C=C/c3ccc(Br)cc3)cc2)nnc1-c1c[nH]c2ccccc12` the growth was 84.3% (inactive).
In the case of `Cc1ccc2c(n1)C(=O)C(Cl)=C(Nc1cccc(C(C)C)c1)C2=O`, the growth is reported as 10.3% (inactive).
For `COc1ccc(-n2c(/C=C3\C(=O)Nc4ccccc43)ccc2CO)cc1`, the growth was 92.7% (inactive).
For `Cc1c(Nc2nnc(SCC(=O)Nc3sc4c(c3C#N)CCCC4)s2)c(=O)n(-c2ccccc2)n1C`, the growth was 108% (inactive).
`O=C1CSC(c2cn(-c3ccccc3)nc2-c2ccc(Cl)cc2)N1c1ccccc1` (configuration not stated) was tested, and the growth was 117% (inactive).
`COc1c(N2CC3CCCNC3C2)c(F)cc2c(=O)c(C(=O)N/N=C/c3c[nH]c4ccccc34)cn(C3CC3)c12` (configuration not stated) was tested, and the growth was 94.4% (inactive).
With `Cc1ccc(NC(=O)Nc2nc3ccc([N+](=O)[O-])cc3s2)cc1` the growth was -17.2% (active).
With `Fc1cccc(Cl)c1/C=N/Nc1nc(N/N=C/c2c(F)cccc2Cl)nc(N2CCCCC2)n1` the growth was 1.27% (active).
`Cn1ccnc1C(=O)/C=C/c1ccc(NC(=O)Nc2ccc(F)cc2)cc1` was tested, and the growth was 7.58% (active).
For `CNC(=O)c1c(NC(=O)c2cccc(C(F)(F)F)c2F)sc2c1CCC(=O)C2`, the growth was 4.41% (active).
In the case of `CC(=O)C1=NN(c2ccc(Cl)cc2)C(=O)CN1C`, the growth is reported as 105% (inactive).
For `C#C[C@]1(O)CC[C@H]2[C@@H]3CC=C4c5sc(-c6ccc7c(c6)OCO7)nc5CC[C@]4(C)[C@H]3CC[C@@]21C`, the growth was 46.8% (inactive).
With `CC1COc2c(N3CCN(C)CC3)c(F)cc3c(=O)c(C(=O)N/N=C/c4cc[nH]c4)cn1c23` (configuration not stated) the growth was 20.3% (inactive).
In the case of `N#Cc1c(-c2cccs2)cc(-c2cnccn2)nc1SCC(=O)c1ccc(F)cc1`, the growth is reported as 131% (inactive).
In the case of `Cc1cc(-c2ccc3nc(N)sc3c2)nc2ccc3[nH]ncc3c12`, the growth is reported as 25.8% (inactive).
In the case of `Cc1ccc(-c2cc3nc(C(Cl)Cl)nc(-c4cccs4)n3n2)cc1`, the growth is reported as 23.9% (inactive).
For `Cc1ccc(CSc2nc(-c3ccc(Cl)cc3)c(C#N)c(N3CCNCC3)n2)cc1`, the growth was 43.3% (inactive).
In the case of `CCCCN1C(=O)/C(=c2\sc3n(c2=O)C2C(NN=3)N(CC)C(=O)N2CC)c2cc(Cl)ccc21` (configuration not stated), the growth is reported as 51.7% (inactive).
With `CNC(=O)c1cc(Oc2ccc3nc(NC(=O)c4cc(C)cc(C)c4)sc3c2)ccn1` the growth was 70.4% (inactive).
With `COc1ccc(Cn2cc3c(c2-c2ccccc2)CCCc2cnoc2-3)cc1` the growth was 6.55% (active).
In the case of `CN1CCN(Cc2ccc(NC(=O)c3cncc(C#Cc4cnc5ccc(O[C@H]6CCOC6)nn45)c3)cc2C(F)(F)F)CC1`, the growth is reported as -41.2% (active).
For `Nc1nc(Nc2ccccc2SSc2ccccc2Nc2nc(N)nc(-c3ccccc3)n2)nc(-c2ccccc2)n1`, the growth was 62.1% (inactive).
